Results on 20 compounds are retold here after PubChem BioAssay.

A short description of experiment [1]: antimalarial activity against Dd2 strain (AID 2302;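 active = growth inhibition above 50% at the single 2 µM test dose, taken to imply half-maximal potency below 2 µM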;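 also: 0% = DMSO untreated growth and 100% = chloroquine plus artemisinin killed control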). Particulars: P. falciparum Dd2 in RBCs, LDH growth readout, 72 h; at 2 µM; active compounds read high.
The nature of experiment [2]: HepG2 cytotoxicity, primary screen, cytotoxicity control for P. falciparum antimalarial project, cell-based, ATP luminescence (AID 2303;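 active = inhibition above 50%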;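 also: 0% = DMSO wells and 100% = digitonin-killed cells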). As to conditions: HepG2 viability, 24-48 h, at 10 µM, active compounds read high.
Experiment [3] concerns the target L-lactate dehydrogenase (Plasmodium falciparum (isolate CDC / Honduras)) (UniProt Q27743). The experiment in a line: PfLDH activity inhibition – cell lysate, 3D7 strain, counter-screen for P. falciparum growth inhibition project (AID 2304).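 Also: 0% = vehicle and 100% = reference inhibitor.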 As to conditions: P. falciparum 3D7 crude extract, LDH APAD/NBT absorbance; at 2 µM; active compounds read high.
Experiment [4] is described as follows: inhibition of 3D7 malaria parasite growth – strain 3D7 (AID 2306).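 Also: 0% = DMSO wells and 100% = chloroquine plus artemisinin control wells.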 Particulars: P. falciparum 3D7 erythrocytic growth, LDH absorbance, 72 h; at 2 µM; active compounds read high.
The target of experiment [5] is Calcium-dependent protein kinase 1 (Plasmodium falciparum (isolate 3D7)) (UniProt P62344). The experiment is described as follows: PfCDPK1 kinase inhibitors, biochemical, TCAMS library (AID 1159585; cut-off not given, nearly all actives have IC50 up to about 0.98 µM;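 also: inhibitors leave more ATP so luminescence rises with inhibition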). Particulars: recombinant PfCDPK1, Kinase-Glo ATP depletion luminescence.
Chain of Calcium-dependent protein kinase 1 (Plasmodium falciparum (isolate 3D7)) (P62344 whole entry, looked up): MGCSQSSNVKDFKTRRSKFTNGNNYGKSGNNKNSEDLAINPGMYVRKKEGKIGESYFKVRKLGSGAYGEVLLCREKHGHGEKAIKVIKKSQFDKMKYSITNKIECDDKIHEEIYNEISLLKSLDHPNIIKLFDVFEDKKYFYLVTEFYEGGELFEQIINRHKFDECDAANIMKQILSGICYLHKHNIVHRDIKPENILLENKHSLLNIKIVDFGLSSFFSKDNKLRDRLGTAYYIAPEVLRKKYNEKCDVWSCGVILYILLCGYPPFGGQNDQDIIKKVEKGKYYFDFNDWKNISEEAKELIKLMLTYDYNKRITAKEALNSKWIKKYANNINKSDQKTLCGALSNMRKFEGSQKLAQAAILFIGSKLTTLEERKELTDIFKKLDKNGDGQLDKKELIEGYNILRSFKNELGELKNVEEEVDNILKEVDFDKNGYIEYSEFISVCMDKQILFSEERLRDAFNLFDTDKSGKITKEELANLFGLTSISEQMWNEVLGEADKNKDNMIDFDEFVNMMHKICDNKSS
In experiment [6] the target is Plasmodium falciparum protein kinase 6 (PK6, PF3D7_1337100) (UniProt Q8IDW1). The experiment in a line: PfPK6 kinase inhibitors, biochemical, TCAMS library (AID 1159586). Particulars: recombinant PfPK6, Kinase-Glo ATP depletion luminescence.
Chain of Plasmodium falciparum protein kinase 6 (PK6, PF3D7_1337100) (Q8IDW1 1-305): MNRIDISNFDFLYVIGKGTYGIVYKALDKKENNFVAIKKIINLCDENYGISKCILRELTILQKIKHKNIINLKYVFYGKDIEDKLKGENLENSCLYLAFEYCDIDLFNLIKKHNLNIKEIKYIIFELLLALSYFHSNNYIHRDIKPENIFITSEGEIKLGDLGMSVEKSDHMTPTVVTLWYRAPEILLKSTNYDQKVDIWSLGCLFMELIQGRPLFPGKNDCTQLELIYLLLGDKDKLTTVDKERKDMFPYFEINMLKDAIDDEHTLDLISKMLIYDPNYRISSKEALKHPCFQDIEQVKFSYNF
The target of experiment [7] is Protein kinase 7 (PK7), Plasmodium falciparum 3D7 (PF3D7_0213400) (UniProt Q7YTF7). The experiment is described as follows: inhibition of Plasmodium PK7 catalytic activity – biochemical, TCAMS antimalarial set, Kinase-Glo luminescence (AID 1159587). Particulars: recombinant PfPK7, Kinase-Glo ATP depletion luminescence.
Chain of Protein kinase 7 (PK7), Plasmodium falciparum 3D7 (PF3D7_0213400) (Q7YTF7 1-343): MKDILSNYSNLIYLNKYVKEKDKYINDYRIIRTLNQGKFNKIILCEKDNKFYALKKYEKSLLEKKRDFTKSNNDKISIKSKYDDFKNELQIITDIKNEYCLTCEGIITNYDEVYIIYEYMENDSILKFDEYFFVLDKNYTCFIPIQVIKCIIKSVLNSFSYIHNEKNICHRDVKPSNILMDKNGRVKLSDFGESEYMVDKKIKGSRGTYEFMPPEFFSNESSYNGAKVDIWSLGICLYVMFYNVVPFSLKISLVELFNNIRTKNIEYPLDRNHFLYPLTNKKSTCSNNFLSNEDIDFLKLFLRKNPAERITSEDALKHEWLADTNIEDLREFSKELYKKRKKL
In experiment [8] the target is Calcium-dependent protein kinase 4 (Plasmodium falciparum (isolate 3D7)) (UniProt Q8IBS5). The experiment in a line: PfCDPK4 kinase inhibitors, biochemical, TCAMS library (AID 1159588; cut-off not given, nearly all actives have IC50 up to about 0.91 µM). As to conditions: recombinant PfCDPK4, Kinase-Glo ATP depletion luminescence.
Chain of Calcium-dependent protein kinase 4 (Plasmodium falciparum (isolate 3D7)) (Q8IBS5 whole entry, looked up): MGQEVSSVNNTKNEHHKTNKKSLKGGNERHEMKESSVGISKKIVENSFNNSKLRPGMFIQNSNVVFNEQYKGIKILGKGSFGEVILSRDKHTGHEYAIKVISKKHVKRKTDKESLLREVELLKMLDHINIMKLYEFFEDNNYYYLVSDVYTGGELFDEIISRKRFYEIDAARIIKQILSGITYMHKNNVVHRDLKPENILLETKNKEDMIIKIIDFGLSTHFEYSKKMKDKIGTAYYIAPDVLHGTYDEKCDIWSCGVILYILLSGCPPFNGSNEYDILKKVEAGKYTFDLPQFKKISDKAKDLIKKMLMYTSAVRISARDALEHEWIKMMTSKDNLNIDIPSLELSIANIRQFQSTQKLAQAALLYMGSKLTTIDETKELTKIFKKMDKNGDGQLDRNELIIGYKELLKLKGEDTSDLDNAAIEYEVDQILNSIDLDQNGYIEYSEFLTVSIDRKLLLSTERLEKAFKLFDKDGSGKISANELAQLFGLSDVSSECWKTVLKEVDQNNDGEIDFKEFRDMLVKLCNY

Values without a mark were called inactive. For some of these results: Measured potencies and affinities stand elsewhere. Calls of active or inactive are those of the source. Unless noted, no rule for the calls is given here.

Chain of L-lactate dehydrogenase (Plasmodium falciparum (isolate CDC / Honduras)) (Q27743 whole entry, looked up): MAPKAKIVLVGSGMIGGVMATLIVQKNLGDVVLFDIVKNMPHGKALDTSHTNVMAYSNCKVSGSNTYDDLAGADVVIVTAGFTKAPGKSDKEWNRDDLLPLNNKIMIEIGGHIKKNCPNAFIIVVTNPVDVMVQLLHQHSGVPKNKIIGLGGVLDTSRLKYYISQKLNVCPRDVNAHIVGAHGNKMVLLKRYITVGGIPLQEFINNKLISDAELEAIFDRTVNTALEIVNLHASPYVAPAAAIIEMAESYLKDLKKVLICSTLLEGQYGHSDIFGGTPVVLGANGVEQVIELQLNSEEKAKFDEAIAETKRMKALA

As to `Clc1cc(Nc2ccnc3ccc(Br)cc23)ccc1Oc1ccc(Cl)c2ccccc12`, the figures for the growth inhibition in experiment [1] and in experiment [4] were 86% (active) and 99% (active), respectively. The inhibition was 6% in experiment [2] and 3% in experiment [3]. In addition, the result in experiment [5], in experiment [6], in experiment [7] and in experiment [8] was inactive.

As for `COc1ccc2nccc([C@@H](O)CN3CCC(NC(=O)C(c4cc5ccccc5o4)N4CCN(Cc5ccccc5)CC4)CC3)c2c1` (stereo not given in full), the growth inhibition in experiment [1] was 75% (active); in experiment [4], 91% (active). Moreover, the inhibition in experiment [2] is 30%; in experiment [3], -5%. The outcome in experiment [5], in experiment [6], in experiment [7] and in experiment [8] was inactive.

Turning to `CN(C)CCN(C)Cc1ccc(-c2ccc(NC(=O)c3cccc(C#N)c3)cc2)cc1`, the growth inhibition in experiment [1] is 49%; in experiment [4], 89% (active). In addition, the inhibition in experiment [2] was 20%; in experiment [3], 2%. Moreover, the result in experiment [5], in experiment [6], in experiment [7] and in experiment [8] was inactive.

For the compound `CC[C@H](C)CNC(=O)c1cncc(-c2ccc(CNCCCc3ccccc3)cc2)c1`, the figures for the growth inhibition in experiment [1] and in experiment [4] were 99% (active) and 101% (active), respectively. Moreover, the inhibition was 19% in experiment [2] and -2% in experiment [3]. Further, the outcome in experiment [5], in experiment [6], in experiment [7] and in experiment [8] was inactive.

As for `COc1cc(/C=C/C(=O)NC2CCC(N3CCC(c4ccccc4C)CC3)CC2)cc(OC)c1` (stereo not given), the values for the growth inhibition in experiment [1] and in experiment [4] were 11% and 89% (active), respectively. Further, the figures for the inhibition in experiment [2] and in experiment [3] were 51% (active) and -4%, respectively. In addition, the result in experiment [5], in experiment [6], in experiment [7] and in experiment [8] was inactive.

Turning to `Oc1ccccc1CCNC1CCc2ccccc2C1` (stereo not given), the growth inhibition was 95% (active) in experiment [1] and 96% (active) in experiment [4]. Moreover, the inhibition in experiment [2] is -4%; in experiment [3], 4%. The result in experiment [5], in experiment [6], in experiment [7] and in experiment [8] was inactive.

As to `CCc1cn(CCOC)c2ccc(C(=O)N[C@@H](Cc3ccccc3)[C@H](O)CNC(C)(C)CCCC(C)C)cc12`, the growth inhibition in experiment [1] and in experiment [4] was 98% (active) in each case. Besides, the values for the inhibition in experiment [2] and in experiment [3] were 35% and 1%, respectively. Also, the outcome in experiment [5], in experiment [6], in experiment [7] and in experiment [8] was inactive.

In the case of `COc1cc(-c2nc3ccc(N4CCN(C)CC4)cc3[nH]2)cc(OC)c1OC`, the values for the growth inhibition in experiment [1] and in experiment [4] were 15% and 87% (active), respectively. The results for the inhibition in experiment [2] and in experiment [3] were 6% and 0%, respectively. Further, the outcome in experiment [5], in experiment [6], in experiment [7] and in experiment [8] was inactive.

On to `Cc1cc(N2CCN(CC3CCN(C)CC3)CC2)nc(Nc2ccc(Br)cc2)n1`, for which the growth inhibition in experiment [1] and in experiment [4] was 100% (active) each time. Further, the inhibition in experiment [2] was 31%; in experiment [3] it was 5%. The outcome in experiment [5], in experiment [6], in experiment [7] and in experiment [8] was inactive.

Take `CC(C)C[C@H](NC(=O)c1cc2ccccc2s1)C(=O)N[C@H]1CCN(Cc2ccc(OC[C@@H]3CCCN3C)c(Cl)c2)C1`: the growth inhibition in experiment [1] is 81% (active); in experiment [4] it was 101% (active). Besides, the figures for the inhibition in experiment [2] and in experiment [3] were 83% (active) and -4%, respectively. Besides, the result in experiment [5], in experiment [6], in experiment [7] and in experiment [8] was inactive.

As to `CC(C)CNCc1cccc(-c2ccccc2CN(C(=O)NCCc2ccccc2)C2CCN(Cc3ccccc3)CC2)c1`, the growth inhibition in experiment [1] was 82% (active); in experiment [4] it was 89% (active). Besides, the inhibition in experiment [2] is 42%; in experiment [3] it was -6%. Further, the outcome in experiment [5], in experiment [6], in experiment [7] and in experiment [8] was inactive.

For `Cc1noc(C)c1-c1cccc(CNCc2cccc(-c3cccc(-c4nc5ccc(C(F)(F)F)cc5[nH]4)c3)c2)c1`, the growth inhibition is 95% (active) in experiment [1] and 101% (active) in experiment [4]. The inhibition in experiment [2] is 18%; in experiment [3], 5%. Further, the result in experiment [5], in experiment [6], in experiment [7] and in experiment [8] was inactive.

For `COc1cc2nc(NCCc3ccccc3)nc(NCc3cc(C)no3)c2cc1OC`, the growth inhibition in experiment [1] was 100% (active); in experiment [4] it was 99% (active). Besides, the figures for the inhibition in experiment [2] and in experiment [3] were 5% and -3%, respectively. For the same compound, the result in experiment [5], in experiment [6], in experiment [7] and in experiment [8] was inactive.

For the compound `Cc1sc(CNCCCNc2cc(=O)c3ccccc3[nH]2)cc1Br`, the growth inhibition is 83% (active) in experiment [1] and 100% (active) in experiment [4]. Besides, the inhibition in experiment [2] was 12%; in experiment [3] it was -3%. The outcome in experiment [5], in experiment [6], in experiment [7] and in experiment [8] was inactive.

Regarding `Cc1ccc(S(=O)(=O)N(CCCN2CCN(C)CC2)Cc2csc(-c3ccc(CNCc4ccccc4)cc3)n2)cc1`, the growth inhibition in experiment [1] is 90% (active); in experiment [4], 97% (active). The results for the inhibition in experiment [2] and in experiment [3] were 15% and 3%, respectively. Moreover, the outcome in experiment [5], in experiment [6], in experiment [7] and in experiment [8] was inactive.

Turning to `CC[C@H]1CN(CCCC(=O)c2ccccc2)CC[C@H]1CCCc1ccnc2ccc(OC(=O)c3ccccc3)cc12`, the growth inhibition in experiment [1] is 68% (active); in experiment [4], 83% (active). Besides, the inhibition in experiment [2] is 28%; in experiment [3] it was 1%. The result in experiment [5], in experiment [6], in experiment [7] and in experiment [8] was inactive.

`COc1cccc(NC(=O)Nc2ccc(Nc3nc(C)cc(N4CCCC4)n3)cc2)c1`: the values for the growth inhibition in experiment [1] and in experiment [4] were 100% (active) and 101% (active), respectively. Further, the inhibition in experiment [2] is 28%; in experiment [3], -1%. The outcome in experiment [5], in experiment [6], in experiment [7] and in experiment [8] was inactive.

As to `COc1ccc(-n2ccnc2SCC(=O)Nc2cc(Cl)ccc2OC)c(OC)c1`, the growth inhibition in experiment [1] was 92% (active); in experiment [4], 96% (active). The inhibition was -3% in experiment [2] and -8% in experiment [3]. Moreover, the outcome in experiment [5], in experiment [6], in experiment [7] and in experiment [8] was inactive.

Regarding `Cn1nc(-c2ccc(Cl)cc2)c2cc(C(=O)NCCN3CCOCC3)sc21`, the growth inhibition in experiment [1] is 29%; in experiment [4], 97% (active). The inhibition in experiment [2] was 21%; in experiment [3] it was -8%. The result in experiment [5], in experiment [6], in experiment [7] and in experiment [8] was inactive.

For the compound `CC(C)Cn1c(Sc2ccc(C#N)c([N+](=O)[O-])c2)nnc1-c1ccc(N(C)C)cc1`, the growth inhibition in experiment [1] and in experiment [4] was 98% (active) throughout. The inhibition in experiment [2] and in experiment [3] was 4% throughout. Also, the outcome in experiment [5], in experiment [6], in experiment [7] and in experiment [8] was inactive.
